# Cycloheximide cs – Cycloheximide Counterscreen for Small Molecule Inhibitors of Shiga Toxin. max response, %. hit rate 12% among 300,000. cell reporter, cycloheximide protein synthesis inhibition counterscreen. AID 2314, 2010; in the data active = max response mostly above about 13%, no sharp cut-off; inactive = mostly below about 14%; note: read at 38.3 µM for the half of the compounds with a filed dose
# SARS PLP yeast – qHTS of Yeast-based Assay for SARS-CoV PLP; hit rate 0.19% among 330,000; S. cerevisiae expressing SARS-CoV PLpro, growth rescue; Potency, µM (titrated, usually from 32.9 µM), most hits filed as activators; calls by dose curve; note: nearly all actives have a fitted effect of over 55% in size
# Pf growth 48h – Primary qHTS for delayed death inhibitors of the malarial parasite plastid, 48 hour incubation; P. falciparum luciferase growth in erythrocytes, 48 h; Potency, µM (titrated, usually from 28.7 µM), usual class: inhibitors; hit rate 5.9% among 310,000; AID 504832, 2011
#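 Luminescence readout; reporter = integrated firefly luciferase in P. falciparum. RBC culture at 2% hematocrit, 0.1% parasitemia final, 37 C/5% CO2; decreased signal taken as growth inhibition.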
# Shiga toxin inh – A qHTS for Small Molecule Inhibitors of Shiga Toxin; Vero cells, Shiga toxin protein synthesis inhibition reporter; inhibition, % at 38.7 µM; hit rate 9.2% among 290,000; in the data active = inhibition mostly above about 28%, no sharp cut-off; inactive = mostly below about 43%
# Pf growth 96h – Primary qHTS for delayed death inhibitors of the malarial parasite plastid, 96 hour incubation; AID 504834, 2011; Potency, µM (titrated, usually from 28.7 µM), hits mostly inhibitors; P. falciparum luciferase reporter growth, 96 h; hit rate 6.9% among 320,000
#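 P. falciparum expressing integrated firefly luciferase, in erythrocytes at 2% hematocrit, 0.05% parasitemia, incubated with compounds 96 h at 37 C, 5% CO2. Growth inhibition read as loss of luminescence; two-generation exposure targets delayed-death apicoplast inhibitors.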
# AMA1 RON2 block – qHTS for Inhibitors of AMA1-RON; Towards Development of Antimalarial Drug Lead: Primary Screen. Plasmodium falciparum AMA1 (3D7) - RON2 peptide interaction. AlphaScreen AMA1-biotinylated RON2 peptide binding. Potency, µM (series often up to 58.2 µM), usual class: inhibitors. hit rate 0.2% among 360,000; note: nearly all actives have a fitted effect of over 45% in size
#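 AMA1 (3D7) with his tag at 25 nM final met compounds first, then biotinylated RON2 peptide at 25 nM; detection used donor plus acceptor beads, 10 µg/mL apiece, read by AlphaScreen after 30 min at room temperature.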
# Numbers stand for hits; i = inactive; ? = inconclusive; nt = no result given; + = active, no number; [ ] = another dose, or the depositor's remark. The list is not random: actives were taken first. Their share in the collection is about 19%. Unless noted, calls come from the whole dose curve; as a rule, active = well fitted curve in the direction sought with a large enough effect; inconclusive = small, poorly fitted or top-dose-only effect, or another doubt; inactive = no such curve, though single readings can be large; an effect the other way counts as inactive or inconclusive.
SMILES,Cycloheximide cs,SARS PLP yeast,Pf growth 48h,Shiga toxin inh,Pf growth 96h,AMA1 RON2 block
COc1ccc(C2CC(C)(c3ccc(OC)cc3)Nc3ccccc3N2)cc1 (stereo not drawn),53,i,?,108,?,?
CCOc1ccc2[nH]cc(C(=O)NCc3ccc(F)cc3)c(=O)c2c1,i,i,?,i,i,i
CC(=O)Oc1cccc(NC(=O)c2ccc3c(c2)C(=O)N(CC(C)C)C3=O)c1,28.1,i,i[0.00184 µM],127.7,i,i
Cn1nccc1NC(=O)Nc1cccc(Cl)c1Cl,i,i,i,i,i,i
Nc1nc(SCC(=O)Nc2ccc(F)cc2)[nH]c(=O)c1NC(=O)c1ccc(F)c(F)c1,i,i,i,i,i,i
CC(C)c1c(C(=O)N/N=C/c2ccsc2)nnn1-c1nonc1N,i,i,i,i,i,i
S=C(NCCc1ccccc1)N1CCc2ccccc2C1,67,i,i,116,?,i
CN(C)CCCN(C(=O)CCS(=O)(=O)c1ccccc1)c1nc2cc3c(cc2s1)OCO3,9.9,i,i,i,i,i
CC(C)c1ccc(NC(=O)CN2CCN(c3ccccn3)CC2)cc1,i,i,i,i,i,i
COc1ccccc1NS(=O)(=O)c1cccc(-n2c(O)c(C=Nc3ccccc3C(=O)O)c3ccccc3c2=O)c1,i,i,i,i,i,i
C=CCn1c(NCc2ccc(N(C)C)cc2)nc2ccccc21,32.9,i,i,+,i,?
O=C(COc1ccc([N+](=O)[O-])cc1)NNC(=O)c1cccs1,i,i,i,i,i,i
O=C(NCc1cccnc1)c1ccccc1-c1ccccc1,i,i,i,i,i,i
Cc1oc(-c2nc3ccccc3n2C)cc1C(=O)c1ccccc1,27,i,i,+,i,i
O=C(c1ccco1)N1CCN(CCOCCOc2cccc3ccccc23)CC1,i,i,nt,i,12µM,i
Cc1cc2nc(-c3cccnc3SCC(=O)NCc3ccco3)[nH]c2cc1C,21,i,i,i,i,i
COc1ccc(CC(=O)OCN2C(=O)c3ccccc3C2=O)cc1,i,i,i,i,i,i
COc1cc(OC)cc(C(=O)NCC2CCCN(C(=O)c3csc(C(C)C)n3)C2)c1 (stereo not drawn),21,i,i,i,i,i
O=C(c1ccc2oc(CCCc3ccccc3)nc2c1)N1CCCC(CCCO)C1 (stereo not drawn),30,i,i,47,?,i
Cc1csc(SCCN2C(=O)c3ccccc3C2=O)n1,40,i,i,102,?,i
O=C1S/C(=C\C=C\c2ccco2)C(=O)N1c1ccc(O)cc1,43,i,i,71,i,i[11.6 µM]
O=C(Nc1nc(=O)c2ccccc2s1)c1ccc(Cl)cc1,19,i,i,i,i,i
CC1OC(Nc2ccc(N=Nc3ccccc3)cc2)C(O)C(O)C1O (stereo not drawn),37,i,i,118,i,i
COc1ccc(NC(=O)NCc2ccncc2)cc1,i,i,i,i,i,i
Cc1noc(C)c1S(=O)(=O)N(C)C[C@@H]1OCc2cn(nn2)CCCC(=O)N([C@@H](C)CO)C[C@H]1C,nt,nt,nt,nt,nt,i
SMILES,Cycloheximide cs,SARS PLP yeast,Pf growth 48h,Shiga toxin inh,Pf growth 96h,AMA1 RON2 block
CCCN1CCc2c(sc3nc(SCC)n(-c4ccc(OC)cc4)c(=O)c23)C1,i,i,5.9µM,i,0.59µM,i
COc1cccc(C2C(C(=O)c3cccs3)=C(O)C(=O)N2CCN(C)C)c1OC (stereo not drawn),i,i,i,i,i,i
N#Cc1ccc(C(=O)OCC(=O)NC(=O)NCc2ccccc2)cc1,nt,i,i,nt,i,i
O=C(NC1CCCCC1)C(c1ccco1)N(Cc1ccco1)C(=O)c1ccco1 (stereo not drawn),i,i,nt,i,i,i
CCC(Sc1nc2ccncc2[nH]1)C(=O)Nc1cc(Cl)ccc1C (stereo not drawn),i,i,i,i,?,i
O=Cc1cn(CCOc2ccccc2F)c2ccccc12,25.4,i,i,49.3,?,i
